Data published in PubChem BioAssay.
Records with an inconclusive call do not appear. Calls of active or inactive are those of the source.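 How the source made its calls, unless noted: active means inhibition above 54%, about 3 SD of non-fluorescent compounds; inactive means the rest.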

Legend:
[1] = rapamycin-like changes in RPL19A-GFP expression – cell-based, S. cerevisiae, multiplex flow cytometry, primary screen (AID 1862; in the data active means percent of DMSO control GFP below about 86%;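 further: lower values mimic rapamycin by blocking the RPL19A rise seen in DMSO cells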); conditions: S. cerevisiae RPL19A-GFP strain, flow cytometry fluorescence, 3 h; at 10 µM; stronger effect = lower value
[2] = TOR pathway GLN3 branch reporter MEP2-GFP changes – S. cerevisiae, multiplex flow cytometry, primary screen (AID 1867;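 active means GFP response, as percent of the DMSO control, above the screen-wide mean plus 3 SD, about 139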;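 further: median GFP channel fluorescence of barcode-gated MEP2-GFP cells measured by flow cytometry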); conditions: S. cerevisiae MEP2-GFP strain, 3 h, at 10 µM, stronger effect = higher value, 100% means same as DMSO wells
[3] = TOR pathway RTG branch CIT2 reporter changes – S. cerevisiae, GFP fusion, multiplex flow cytometry, primary screen (AID 1870;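 active means percent response above a set limit, the screen-wide mean plus 3 SD, cut at about 130% in these data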;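 further: barcoded CIT2-GFP strain pooled with four other GFP strains with rapamycin as positive control; median GFP fluorescence per well over plate mean of DMSO wells so 100% = DMSO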); conditions: S. cerevisiae CIT2-GFP expression, 3 h, at 10 µM, stronger effect = higher value
[4] = TOR pathway LAP4-GFP level changes – S. cerevisiae, multiplex flow cytometry, primary screen (AID 1873;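 active means GFP signal, as percent of the solvent control, above the screen mean plus 3 SD, about 149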); conditions: S. cerevisiae LAP4-GFP expression, 3 h, at 10 µM, stronger effect = higher value
[5] = yeast AGP1-GFP level changes, GLN3 branch – cell-based, multiplex flow cytometry, S. cerevisiae, primary screen (AID 1887;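 active means GFP signal above the screen-wide mean plus 3 SD, that is over about 124.5% of the solvent control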;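 further: AGP1-GFP fusion strain of S. cerevisiae within a five-strain barcoded multiplex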); conditions: 3 h, at 10 µM, stronger effect = higher value
[6] = reduced mouse 2C T cell binding to pMHC/ICAM-1 vesicles – MLPCN validation set, flow cytometry, LFA-1/ICAM-1 modulator project, pilot screen (AID 2523;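 active means response below a set limit, under 55% cells CD8-positive and vesicle-bound, and CD8 cells' 90th-percentile brightness under 279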;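 on vesicle binding response: mean PE anti-B7-1 fluorescence of CD8+ cells relative to row control; 100% = QL9-loaded vesicles with DMSO vehicle in the same plate row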); conditions: 2C mouse CD8+ T cells, at 7 µM, stronger effect = lower value; double positive events: measured here: CD8+/vesicle+ event percentage
[7] = molecular target: Integrin beta-1 (Homo sapiens) + Integrin alpha-4 (Homo sapiens) (UniProt P13612+P05556); assay: alpha4beta1 integrin LIBS antibody binding reduction – U937 cells, HUTS-21 mAb, flow cytometry, validation set, VLA-4 allosteric modulator project, pilot screen (AID 2674;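 active means inhibition above 50%, about 3 SD of the validation set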;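 further: antibody binding induced by the VLA-4 ligand LDV present at three times its Kd; 0% = LDV ligand with antibody and no compound and 100% = antibody without LDV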); conditions: HUTS-21 LIBS mAb binding, at 6.7 µM, stronger effect = higher value, binding induced by LDV ligand
Chain of Integrin beta-1 (Homo sapiens) + Integrin alpha-4 (Homo sapiens) (P05556 whole entry, looked up): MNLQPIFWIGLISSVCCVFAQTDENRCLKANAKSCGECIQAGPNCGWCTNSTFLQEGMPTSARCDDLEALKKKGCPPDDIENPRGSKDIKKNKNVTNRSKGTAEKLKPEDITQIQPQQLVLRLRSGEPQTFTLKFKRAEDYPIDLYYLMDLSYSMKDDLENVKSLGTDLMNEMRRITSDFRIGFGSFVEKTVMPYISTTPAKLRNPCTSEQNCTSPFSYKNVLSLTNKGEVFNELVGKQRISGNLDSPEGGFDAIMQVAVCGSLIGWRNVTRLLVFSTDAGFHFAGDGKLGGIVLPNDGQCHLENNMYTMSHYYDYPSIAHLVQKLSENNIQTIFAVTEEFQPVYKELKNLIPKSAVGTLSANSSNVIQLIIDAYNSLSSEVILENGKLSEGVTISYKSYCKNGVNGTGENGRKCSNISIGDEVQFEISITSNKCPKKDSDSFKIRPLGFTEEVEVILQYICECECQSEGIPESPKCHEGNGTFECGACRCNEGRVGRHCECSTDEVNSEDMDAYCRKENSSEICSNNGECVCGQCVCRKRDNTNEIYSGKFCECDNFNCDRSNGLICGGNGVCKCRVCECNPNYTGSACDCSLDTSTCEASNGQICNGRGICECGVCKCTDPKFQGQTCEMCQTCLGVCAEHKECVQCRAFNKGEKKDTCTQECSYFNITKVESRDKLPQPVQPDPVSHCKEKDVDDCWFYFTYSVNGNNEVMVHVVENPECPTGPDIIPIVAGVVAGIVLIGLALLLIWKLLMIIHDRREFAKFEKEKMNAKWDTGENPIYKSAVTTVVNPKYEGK
Chain of Integrin beta-1 (Homo sapiens) + Integrin alpha-4 (Homo sapiens) (P13612 whole entry, looked up): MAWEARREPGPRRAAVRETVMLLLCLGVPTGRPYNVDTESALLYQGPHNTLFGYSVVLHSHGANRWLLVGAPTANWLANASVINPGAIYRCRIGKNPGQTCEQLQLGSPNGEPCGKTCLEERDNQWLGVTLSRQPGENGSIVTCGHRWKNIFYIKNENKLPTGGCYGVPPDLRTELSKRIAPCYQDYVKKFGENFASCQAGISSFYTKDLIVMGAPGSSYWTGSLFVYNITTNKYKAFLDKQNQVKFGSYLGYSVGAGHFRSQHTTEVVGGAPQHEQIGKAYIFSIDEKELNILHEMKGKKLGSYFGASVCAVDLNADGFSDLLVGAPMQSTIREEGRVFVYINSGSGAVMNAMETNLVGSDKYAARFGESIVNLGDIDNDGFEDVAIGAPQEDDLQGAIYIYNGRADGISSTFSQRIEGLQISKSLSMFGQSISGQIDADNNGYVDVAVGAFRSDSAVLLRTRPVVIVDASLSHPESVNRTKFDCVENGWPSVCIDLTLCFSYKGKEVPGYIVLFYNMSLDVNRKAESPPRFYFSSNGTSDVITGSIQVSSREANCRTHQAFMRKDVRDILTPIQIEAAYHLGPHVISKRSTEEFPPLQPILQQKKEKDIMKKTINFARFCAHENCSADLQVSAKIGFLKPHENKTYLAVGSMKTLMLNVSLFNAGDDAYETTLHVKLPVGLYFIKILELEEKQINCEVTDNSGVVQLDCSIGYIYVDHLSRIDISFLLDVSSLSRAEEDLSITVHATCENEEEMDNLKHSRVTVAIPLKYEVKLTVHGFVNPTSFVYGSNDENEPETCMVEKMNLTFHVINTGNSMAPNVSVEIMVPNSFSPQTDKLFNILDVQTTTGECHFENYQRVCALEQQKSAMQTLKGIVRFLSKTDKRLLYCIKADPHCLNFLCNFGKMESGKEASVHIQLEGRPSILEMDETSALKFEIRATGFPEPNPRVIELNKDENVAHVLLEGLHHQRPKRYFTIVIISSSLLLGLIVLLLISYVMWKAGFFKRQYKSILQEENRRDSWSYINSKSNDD

[8] = calorie-restriction mimetic ROS inhibitors, yeast – validation compound set, pilot screen (AID 2706;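 active means superoxide response below 65% of plate, a cut near 3 SD across the whole screen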;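 further: yeast exposed to compound for one week at 30 degrees C before staining; 100% = mean of all compound wells on the same plate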); conditions: S. cerevisiae aging, superoxide DHE fluorescence; at 10 µM; stronger effect = lower value
[9] = molecular target: Beta-adrenergic receptor kinase 1 (Homo sapiens) (UniProt P25098); assay: GRK2 binders displacing RNA aptamer, biochemical, validation, human GRK2, bead flow cytometry (AID 488806;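 active means aptamer binding inhibition above 30%, about 3 SD of noise from non-fluorescent compounds; inactive means inhibition at or below 30%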); conditions: bead-bound GRK2, FAM-aptamer displacement, at 10 µM, stronger effect = higher value
Chain of Beta-adrenergic receptor kinase 1 (Homo sapiens) (P25098 whole entry, looked up): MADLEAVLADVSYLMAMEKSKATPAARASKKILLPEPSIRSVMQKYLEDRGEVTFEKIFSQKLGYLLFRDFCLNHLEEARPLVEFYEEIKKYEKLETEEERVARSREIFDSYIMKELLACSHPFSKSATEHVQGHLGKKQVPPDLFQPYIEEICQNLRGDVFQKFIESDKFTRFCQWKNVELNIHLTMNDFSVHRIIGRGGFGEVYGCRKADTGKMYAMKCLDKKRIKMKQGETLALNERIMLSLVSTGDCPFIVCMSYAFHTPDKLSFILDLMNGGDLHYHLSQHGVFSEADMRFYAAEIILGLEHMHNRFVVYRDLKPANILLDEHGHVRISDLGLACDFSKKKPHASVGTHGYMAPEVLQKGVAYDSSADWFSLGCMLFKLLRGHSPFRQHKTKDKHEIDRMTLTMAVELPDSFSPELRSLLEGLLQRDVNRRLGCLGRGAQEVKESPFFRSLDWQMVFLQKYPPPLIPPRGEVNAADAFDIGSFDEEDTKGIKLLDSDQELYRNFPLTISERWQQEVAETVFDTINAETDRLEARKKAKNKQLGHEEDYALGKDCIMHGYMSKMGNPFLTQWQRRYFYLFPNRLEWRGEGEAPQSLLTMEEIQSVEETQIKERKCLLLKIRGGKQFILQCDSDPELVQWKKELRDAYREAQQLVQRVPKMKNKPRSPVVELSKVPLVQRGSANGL

[10] = molecular target: Beta-2 adrenergic receptor (Homo sapiens) (UniProt P07550); assay: agonist-induced loss of surface beta2AR – cell-based, FAP fluorogen, flow cytometry, validation set, pilot screen (AID 504459;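 active means percent response above 42, roughly 3 SD of non-fluorescent test compounds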;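 further: agonist-driven loss of surface beta2AR via internalization measured by FAP dye flow cytometry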); conditions: Am2.2-beta2AR cells, at 10 µM, stronger effect = higher value
Chain of Beta-2 adrenergic receptor (Homo sapiens) (P07550 whole entry, looked up, the tested form may be a part): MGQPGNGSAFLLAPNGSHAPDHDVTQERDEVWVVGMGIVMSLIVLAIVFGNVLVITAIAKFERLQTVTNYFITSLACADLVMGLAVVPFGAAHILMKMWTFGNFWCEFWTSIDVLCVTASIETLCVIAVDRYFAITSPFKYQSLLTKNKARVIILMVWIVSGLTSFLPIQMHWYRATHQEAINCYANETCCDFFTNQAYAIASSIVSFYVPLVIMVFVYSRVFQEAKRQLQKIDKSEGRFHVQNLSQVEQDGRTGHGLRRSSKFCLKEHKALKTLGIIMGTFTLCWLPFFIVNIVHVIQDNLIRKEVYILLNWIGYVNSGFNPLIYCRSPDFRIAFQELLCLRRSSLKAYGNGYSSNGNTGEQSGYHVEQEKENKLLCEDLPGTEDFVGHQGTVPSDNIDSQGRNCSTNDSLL

[11] = molecular target: AP-2 complex subunit beta (Homo sapiens) (UniProt P63010); assay: beta-arrestin/AP2 interaction blockers – biochemical, validation set, GST-AP2 beads, flow cytometry, pilot screen (AID 504541); conditions: FITC arrestin peptide, at 10 µM, stronger effect = higher value, AP2 beta2 appendage fragment, R879A mutant;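 further: AP2 carries R879A mutation and is captured from E. coli lysate; bead-bound FITC arrestin peptide fluorescence measuring arrestin peptide binding to AP2; 0% = DMSO wells and 100% = excess unlabeled arrestin peptide control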
Chain of AP-2 complex subunit beta (Homo sapiens) (P63010 whole entry, looked up, the tested form may be a part, one chain of several): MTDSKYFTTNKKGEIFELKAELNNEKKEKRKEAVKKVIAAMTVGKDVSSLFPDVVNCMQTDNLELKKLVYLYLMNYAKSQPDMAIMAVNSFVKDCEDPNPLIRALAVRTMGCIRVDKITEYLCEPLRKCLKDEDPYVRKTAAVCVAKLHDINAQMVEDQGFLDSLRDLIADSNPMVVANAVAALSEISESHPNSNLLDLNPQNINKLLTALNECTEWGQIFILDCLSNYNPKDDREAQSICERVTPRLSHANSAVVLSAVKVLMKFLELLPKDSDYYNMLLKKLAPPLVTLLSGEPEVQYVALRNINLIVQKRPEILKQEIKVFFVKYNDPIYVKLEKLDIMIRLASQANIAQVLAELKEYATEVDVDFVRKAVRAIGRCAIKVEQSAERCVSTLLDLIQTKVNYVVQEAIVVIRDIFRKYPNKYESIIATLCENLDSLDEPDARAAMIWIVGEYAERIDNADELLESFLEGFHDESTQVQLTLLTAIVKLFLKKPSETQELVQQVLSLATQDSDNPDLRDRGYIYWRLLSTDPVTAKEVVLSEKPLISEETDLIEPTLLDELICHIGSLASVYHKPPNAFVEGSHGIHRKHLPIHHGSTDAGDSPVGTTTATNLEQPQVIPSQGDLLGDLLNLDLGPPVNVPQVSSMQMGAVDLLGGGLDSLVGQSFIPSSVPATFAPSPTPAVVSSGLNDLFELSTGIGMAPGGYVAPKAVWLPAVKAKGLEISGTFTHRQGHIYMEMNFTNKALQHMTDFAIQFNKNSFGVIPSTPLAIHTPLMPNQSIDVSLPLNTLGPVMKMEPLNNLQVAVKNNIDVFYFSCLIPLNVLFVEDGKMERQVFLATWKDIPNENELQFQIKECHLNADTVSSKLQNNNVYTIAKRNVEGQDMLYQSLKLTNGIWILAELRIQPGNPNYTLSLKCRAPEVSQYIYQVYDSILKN

[12] = cytosolic pH regulators acting via V-ATPase – S. cerevisiae, pHLuorin, HTS validation (AID 504600; in the data active means response above about 15%;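 further: plate controls were DMSO for no effect and reference compound for full effect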); conditions: V-ATPase proton transport, at 10 µM, stronger effect = higher value
[13] = test system: anti-desmoglein-3 scFv antibody binding to human DSG3; assay: blockers of pathogenic pemphigus antibody–desmoglein-3 binding – biochemical, validation compound set, bead-based, flow cytometry, pilot screen (AID 588368;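 active means binding below the plate cutoff, the plate median minus 3 SD, with a reading above zero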;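 further: signal is the median channel fluorescence of bead-bound GFP antibody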); conditions: Protein G beads, DSG3-Fc, scFv-GFP binding, at 10 µM, stronger effect = lower value
[14] = Nile Red efflux blockade in pump-expressing yeast – validation compound set, multiplex, phenotypic, pilot screen (AID 588506;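 active means efflux inhibition above 0.42, the validation set average plus 4 SD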;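 further: Nile Red retained in cells so higher fluorescence means more efflux inhibition; 0 = negative control wells and 1 = enniatin B 25 µM full block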); conditions: S. cerevisiae pump-expressing triplex, Nile Red efflux flow cytometry; at 10 µM; stronger effect = higher value; the pumps come from Candida albicans
[15] = molecular target: ATP-binding cassette sub-family B member 6 (Homo sapiens) (UniProt Q9NP58); assay: blockers of ABCB6-driven porphyrin uptake – K562-ABCB6 cells, flow cytometry, validation set, pilot screen (AID 588550;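 active means inhibition above the screen-wide mean plus 3 SD, about 51%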;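 further: 0% = DMSO wells and 100% = benzethonium chloride 70 µM positive control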); conditions: K562-ABCB6 porphyrin accumulation, 1 h, at 10 µM, stronger effect = higher value
Chain of ATP-binding cassette sub-family B member 6 (Homo sapiens) (Q9NP58 whole entry, looked up): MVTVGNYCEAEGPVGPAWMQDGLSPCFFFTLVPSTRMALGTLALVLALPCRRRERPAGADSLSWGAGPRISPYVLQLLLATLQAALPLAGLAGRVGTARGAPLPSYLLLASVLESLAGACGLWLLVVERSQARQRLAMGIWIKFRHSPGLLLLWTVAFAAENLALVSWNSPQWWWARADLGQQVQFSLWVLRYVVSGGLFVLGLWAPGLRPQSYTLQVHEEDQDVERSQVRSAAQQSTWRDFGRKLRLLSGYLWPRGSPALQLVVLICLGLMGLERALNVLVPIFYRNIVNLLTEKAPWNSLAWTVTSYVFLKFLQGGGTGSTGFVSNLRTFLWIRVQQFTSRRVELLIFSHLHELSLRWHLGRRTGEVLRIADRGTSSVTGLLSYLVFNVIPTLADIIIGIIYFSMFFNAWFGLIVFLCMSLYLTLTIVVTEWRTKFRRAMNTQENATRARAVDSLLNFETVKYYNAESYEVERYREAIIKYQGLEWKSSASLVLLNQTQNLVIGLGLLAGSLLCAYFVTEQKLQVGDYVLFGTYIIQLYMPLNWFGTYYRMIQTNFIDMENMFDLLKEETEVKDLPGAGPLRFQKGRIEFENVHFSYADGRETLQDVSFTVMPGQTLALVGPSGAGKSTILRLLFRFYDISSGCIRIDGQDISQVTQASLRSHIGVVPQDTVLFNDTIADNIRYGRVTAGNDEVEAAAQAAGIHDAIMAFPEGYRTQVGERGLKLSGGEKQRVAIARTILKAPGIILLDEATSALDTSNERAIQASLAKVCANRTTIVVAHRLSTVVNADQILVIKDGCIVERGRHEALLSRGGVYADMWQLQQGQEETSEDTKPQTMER

[16] = AML differentiation inducers, ER-HoxA9 marrow cells – cell-based, GFP/MAC1 double positive, flow cytometry, validation set, primary screen (AID 588685;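 active means differentiation response of at least 50%, scaled between solvent and reference control, from cells with both markers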;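 further: compound exposure lasts four days before antibody staining and flow analysis; 0% = DMSO wells and 100% = 5 µM fulvestrant positive control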); conditions: stronger effect = higher value, normalized: vehicle 0, fulvestrant 100

Compound	percent of DMSO control GFP [1]	GFP response vs DMSO [2]	percent response of DMSO control [3]	GFP response vs DMSO [4]	GFP response, % of DMSO [5]	double positive events [6] [%]	vesicle binding response [6]	inhibition [7]	superoxide response (% of plate) [8]	aptamer binding inhibition [9]	response [10]	inhibition [11]	response [12]	binding (% of control) [13]	efflux inhibition (fraction of control) [14]	inhibition [15]	differentiation response [16]
CCOc1ccc2nc(S(N)(=O)=O)sc2c1	101% (inactive)	104% (inactive)	99.7% (inactive)	100% (inactive)	103% (inactive)	55.1	103% (inactive)	0.25% (inactive)	102% (inactive)	5% (inactive)	3.56% (inactive)	-2.81% (inactive)	-4.65% (inactive)	101% (inactive)	-0.29 (inactive)	7% (inactive)	-13.3% (inactive)
Cc1ccc(C2CC(=O)C(C=NCCN3CCN(CC(=O)Nc4cc(C)cc(C)c4)CC3)=C(O)C2)cc1 (stereo not drawn)	103% (inactive)	103% (inactive)	97.6% (inactive)	108% (inactive)	105% (inactive)	60.5	196% (inactive)	-17.2% (inactive)	102% (inactive)	-3% (inactive)	-1.95% (inactive)	-1.73% (inactive)	-0.35% (inactive)	103% (inactive)	-0.05 (inactive)	13% (inactive)	-16.3% (inactive)
Cn1c(=O)[nH]c(=O)c2c1nc(NCc1ccco1)n2CCCc1ccccc1	101% (inactive)	101% (inactive)	100% (inactive)	90.1% (inactive)	105% (inactive)	62.6	36.6% (inactive)	-2.53% (inactive)	103% (inactive)	5% (inactive)	-5.62% (inactive)	9.94% (inactive)	0.19% (inactive)	97.2% (inactive)	-0.07 (inactive)	-1% (inactive)	-3.67% (inactive)
CCN(CC)C(=O)N1CCN(C)CC1	101% (inactive)	106% (inactive)	101% (inactive)	101% (inactive)	108% (inactive)	63.6	158% (inactive)	-3.77% (inactive)	104% (inactive)	-1% (inactive)	-0.51% (inactive)	7.6% (inactive)	0.18% (inactive)	103% (inactive)	0.72 (active)	9% (inactive)	-13.3% (inactive)
Cc1ccccc1NC(=O)c1c(C)cc(=O)oc1C	106% (inactive)	101% (inactive)	113% (inactive)	84.8% (inactive)	99.2% (inactive)	67.4	771% (inactive)	5.77% (inactive)	83.4% (inactive)	4% (inactive)	-4.18% (inactive)	-11.4% (inactive)	1.91% (inactive)	92.7% (inactive)	-0.2 (inactive)	-3% (inactive)	-1.71% (inactive)
O=C(COc1ccc2ccc(=O)oc2c1)c1ccccc1	91.1% (inactive)	130% (inactive)	102% (inactive)	85.3% (inactive)	88.4% (inactive)	59.9	132% (inactive)	-8.09% (inactive)	98.8% (inactive)	1% (inactive)	-4.3% (inactive)	14.3% (inactive)	-1.1% (inactive)	97.6% (inactive)	0.19 (inactive)	-10% (inactive)	-0.82% (inactive)
CN(C)CCCN1c2ccccc2Sc2ccccc21	98.1% (inactive)	102% (inactive)	99.6% (inactive)	107% (inactive)	120% (inactive)	61.4	202% (inactive)	44% (inactive)	96.9% (inactive)	-3% (inactive)	0.87% (inactive)	7.22% (inactive)	-5.2% (inactive)	102% (inactive)	-0.09 (inactive)	8% (inactive)	23.6% (inactive)
O=C(NCC1CCCO1)c1ccc(OC2CCN(C(=O)C3CC3)CC2)cc1 (stereo not drawn)	98.2% (inactive)	106% (inactive)	97.8% (inactive)	96.6% (inactive)	99.4% (inactive)	63.1	5260% (inactive)	-22.2% (inactive)	94% (inactive)	2% (inactive)	-3.28% (inactive)	-5.78% (inactive)	0.79% (inactive)	101% (inactive)	-0.01 (inactive)	3% (inactive)	-6.6% (inactive)
COc1ccc(OC)c(NC2=C(Cl)C(=O)N(Cc3ccccc3)C2=O)c1	104% (inactive)	105% (inactive)	103% (inactive)	103% (inactive)	99.8% (inactive)	59.3	98% (inactive)	4.27% (inactive)	99.4% (inactive)	0% (inactive)	3% (inactive)	5.66% (inactive)	2.16% (inactive)	107% (inactive)	-0.075 (inactive)	0% (inactive)	-11.9% (inactive)
CC1(C)Cc2ccccc2-c2nc(-c3ccccc3)oc(=O)c21	102% (inactive)	94.7% (inactive)	96.4% (inactive)	107% (inactive)	112% (inactive)	63.3	149% (inactive)	2.29% (inactive)	89.6% (inactive)	4% (inactive)	-10.1% (inactive)	-10.6% (inactive)	-7.89% (inactive)	98.8% (inactive)	0.08 (inactive)	7% (inactive)	-0.06% (inactive)
CN(C)c1ccc(C(CN)c2c[nH]c3ccccc23)cc1 (stereo not drawn)	106% (inactive)	109% (inactive)	104% (inactive)	108% (inactive)	107% (inactive)	61.4	112% (inactive)	9.63% (inactive)	99.4% (inactive)	-10% (inactive)	4.69% (inactive)	33.6% (inactive)	-9.67% (inactive)	102% (inactive)	0.09 (inactive)	-9% (inactive)	-16.3% (inactive)
COc1cc2c(cc1OC)C(c1ccc(-c3cc(Cl)ccc3Cl)o1)=NCC2	102% (inactive)	109% (inactive)	101% (inactive)	75.2% (inactive)	79.3% (inactive)	59.5	228% (inactive)	-53.7% (inactive)	97.5% (inactive)	5% (inactive)	60.6% (active)	17.6% (inactive)	2.96% (inactive)	101% (inactive)	0.3 (inactive)	3% (inactive)	-26.4% (inactive)
Nc1cc(-c2ccncc2)c[nH]c1=O	103% (inactive)	103% (inactive)	112% (inactive)	102% (inactive)	105% (inactive)	63.1	184% (inactive)	-11.8% (inactive)	82.5% (inactive)	-6% (inactive)	8.85% (inactive)	-8.58% (inactive)	-0.06% (inactive)	105% (inactive)	0.015 (inactive)	-6% (inactive)	-4.57% (inactive)
CC12CN3CC(C)(CN(C1)C3c1ccc([N+](=O)[O-])o1)C2 (stereo not drawn)	102% (inactive)	101% (inactive)	95.4% (inactive)	96% (inactive)	91.5% (inactive)	64.6	1050% (inactive)	12% (inactive)	111% (inactive)	5% (inactive)	-5.46% (inactive)	1.92% (inactive)	2.45% (inactive)	93.8% (inactive)	-0.1 (inactive)	-9% (inactive)	7.09% (inactive)
CC1(C)CC(CC(=O)O)(c2ccc(Cl)cc2)CCO1 (stereo not drawn)	86% (inactive)	126% (inactive)	96.6% (inactive)	85.3% (inactive)	92.8% (inactive)	61.2	136% (inactive)	-0.33% (inactive)	94.5% (inactive)	3% (inactive)	-2.75% (inactive)	-8.86% (inactive)	0.57% (inactive)	107% (inactive)	-0.17 (inactive)	9% (inactive)	-3.28% (inactive)
COc1cccc(OCc2nnc(-c3cccs3)o2)c1	103% (inactive)	105% (inactive)	102% (inactive)	120% (inactive)	99.6% (inactive)	60.1	248% (inactive)	5.69% (inactive)	104% (inactive)	3% (inactive)	55.8% (active)	61% (active)	-2.54% (inactive)	102% (inactive)	0.08 (inactive)	-5% (inactive)	-0.06% (inactive)
CC(C)OC(=O)C1C(=O)CC(C)(O)C(C(=O)OC(C)C)C1c1cccc(O)c1 (stereo not drawn)	105% (inactive)	99.7% (inactive)	105% (inactive)	101% (inactive)	114% (inactive)	55.9	278% (inactive)	-18.5% (inactive)	85.3% (inactive)	-5% (inactive)	6.25% (inactive)	29.4% (inactive)	-3.54% (inactive)	99.8% (inactive)	-0.22 (inactive)	-13% (inactive)	-11.9% (inactive)
CC(C)c1ccc(/C=C/C(=O)O)cc1	96.3% (inactive)	105% (inactive)	81.5% (inactive)	161% (active)	83.4% (inactive)	56.5	218% (inactive)	7.76% (inactive)	99.5% (inactive)	3% (inactive)	3.14% (inactive)	3.59% (inactive)	1.59% (inactive)	94.5% (inactive)	-0.35 (inactive)	4% (inactive)	-2.4% (inactive)
O=C(CN1C(=O)/C(=C/c2cccc(Br)c2)SC1=S)Nc1cccnc1	101% (inactive)	105% (inactive)	101% (inactive)	109% (inactive)	109% (inactive)	58.9	59.7% (inactive)	-19.9% (inactive)	102% (inactive)	0% (inactive)	-8.62% (inactive)	-4.86% (inactive)	4.59% (inactive)	99% (inactive)	-0.41 (inactive)	-10% (inactive)	2.74% (inactive)
